From PubChem BioAssay (NCATS)
Where “and” joins values, the source holds several entries; their conditions need not be identical. Equal values may be shown once. Unmarked numbers belong to inactive results. Results filed as inconclusive are left out. Where a call stands in place of a potency, no number is given. Calls of active or inactive are those of the source. Unless noted, calls come from the whole dose curve; as a rule, active = well fitted curve in the direction sought with a large enough effect; inconclusive = small, poorly fitted or top-dose-only effect, or another doubt; inactive = no such curve, though single readings can be large; an effect the other way counts as inactive or inconclusive.

What was measured:
[1] = qHTS Assay for Identification of Small Molecule Agonists for Thrombopoietin (TPO) Signaling Pathway (AID 917); note: potency is the fitted concentration of half-maximal effect
In short: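 Human TPO receptor–transfected Ba/F3 cells (murine, IL-3-dependent) in IL-3-deficient medium; compounds plus TPO at EC50, 26 pM final; 24 hrs, 37 C; GpIIb-luciferase luminescence after 10 min RT detection.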

[2] = molecular target: Pyruvate kinase (Leishmania mexicana) (UniProt Q27686); assay: qHTS Validation Assay for Inhibitors of Leishmania Mexicana Pyruvate Kinase (AID 945); note: potency is the fitted concentration of half-maximal effect
Chain of Pyruvate kinase (Leishmania mexicana) (Q27686 2-499 E452W): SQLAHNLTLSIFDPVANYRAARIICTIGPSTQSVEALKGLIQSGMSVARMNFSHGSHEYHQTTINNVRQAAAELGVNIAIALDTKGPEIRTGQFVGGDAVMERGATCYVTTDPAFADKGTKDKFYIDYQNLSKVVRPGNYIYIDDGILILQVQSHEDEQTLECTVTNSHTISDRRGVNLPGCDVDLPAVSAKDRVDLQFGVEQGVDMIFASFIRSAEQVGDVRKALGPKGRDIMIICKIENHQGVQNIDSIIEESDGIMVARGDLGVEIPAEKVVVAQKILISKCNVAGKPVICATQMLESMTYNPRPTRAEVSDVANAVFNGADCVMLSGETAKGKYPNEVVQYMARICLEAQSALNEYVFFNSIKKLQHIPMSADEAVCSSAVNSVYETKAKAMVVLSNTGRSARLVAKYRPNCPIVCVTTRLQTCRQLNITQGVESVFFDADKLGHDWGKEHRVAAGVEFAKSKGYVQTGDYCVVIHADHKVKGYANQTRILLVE
In short: (§1)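 LmPYK E451W 0.2 nM; 0.5 mM PEP, 0.1 mM ADP, 7 mM MgCl2, 50 mM KCl, imidazole pH 7.2, 0.01% Tween 20, 0.05% BSA; 1 h RT; PKLight luminescence; DMSO-normalized.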

[3] = molecular target: Pyruvate kinase PKM (Homo sapiens) (UniProt P14618); assay: qHTS Assay for Activators of Human Muscle Pyruvate Kinase (AID 954; active = well fitted curve in the direction sought with a large enough effect, not every such curve was filed as active)
Chain of Pyruvate kinase PKM (Homo sapiens) (P14618 whole entry, looked up): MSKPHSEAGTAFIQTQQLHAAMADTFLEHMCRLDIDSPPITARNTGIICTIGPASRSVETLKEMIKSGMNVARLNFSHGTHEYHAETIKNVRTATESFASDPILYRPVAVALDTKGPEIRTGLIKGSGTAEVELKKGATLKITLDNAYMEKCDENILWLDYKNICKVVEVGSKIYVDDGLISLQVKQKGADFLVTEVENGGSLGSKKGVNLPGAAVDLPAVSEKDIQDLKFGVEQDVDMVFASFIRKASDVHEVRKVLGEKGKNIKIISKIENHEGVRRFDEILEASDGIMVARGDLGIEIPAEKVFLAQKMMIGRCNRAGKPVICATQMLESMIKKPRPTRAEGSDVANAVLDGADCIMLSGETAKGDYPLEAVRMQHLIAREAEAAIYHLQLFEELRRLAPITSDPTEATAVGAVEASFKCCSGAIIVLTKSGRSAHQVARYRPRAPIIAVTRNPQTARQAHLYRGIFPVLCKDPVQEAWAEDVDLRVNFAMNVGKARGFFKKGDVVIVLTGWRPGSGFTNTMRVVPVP
In short: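 PKM2, human, >95% pure, 0.1 nM; PEP 0.5 mM (Km), ADP 0.1 mM; 50 mM imidazole pH 7.2, 50 mM KCl, 0.01% Tween 20, 0.05% BSA; 1 h RT; luciferase luminescence readout.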

[4] = molecular target: Muscarinic acetylcholine receptor M1 (Rattus norvegicus) (UniProt P08482); assay: qHTS Assay for Antagonists of Acetylcholine Muscarinic M1 Receptor: Kinetic Measurement of Intracellular Calcium Response (AID 943);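 note: Fluo-4 calcium signal as peak divided by basal fluorescence over 4 min; series mostly up to about 35 µM; nearly all actives have a fitted effect of over 75% in size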
Chain of Muscarinic acetylcholine receptor M1 (Rattus norvegicus) (P08482 whole entry, looked up): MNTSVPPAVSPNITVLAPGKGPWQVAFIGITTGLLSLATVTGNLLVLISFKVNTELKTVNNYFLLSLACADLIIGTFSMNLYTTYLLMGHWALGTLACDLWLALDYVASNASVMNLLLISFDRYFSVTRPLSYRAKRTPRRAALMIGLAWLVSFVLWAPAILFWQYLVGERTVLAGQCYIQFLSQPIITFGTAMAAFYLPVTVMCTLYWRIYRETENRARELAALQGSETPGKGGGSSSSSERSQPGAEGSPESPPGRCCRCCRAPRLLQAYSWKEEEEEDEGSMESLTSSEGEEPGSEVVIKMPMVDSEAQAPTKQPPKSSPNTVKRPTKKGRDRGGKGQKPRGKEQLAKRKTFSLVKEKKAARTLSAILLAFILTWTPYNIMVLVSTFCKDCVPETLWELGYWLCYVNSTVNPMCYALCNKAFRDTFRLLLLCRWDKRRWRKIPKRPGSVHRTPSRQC
In short: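 Quantitative HTS in CHO-M1 (rat receptor) cells: 10 min compound exposure ahead of 100 nM carbachol, Fluo-4 fluorescence followed 4 min, value expressed as peak-to-basal ratio.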

[5] = molecular target: Muscarinic acetylcholine receptor M1 (Rattus norvegicus) (UniProt P08482); assay: qHTS Assay for Antagonists of Acetylcholine Muscarinic M1 Receptor: Measurement of IP-One Response (AID 944); note: nearly all actives have a fitted effect of over 75% in size
In short: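 Antagonism was measured as loss of carbachol-driven (EC80) IP1 accumulation in CHO cells carrying rat M1, using a homogeneous IP-One TR-FRET kit read at 620 and 665 nm.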

[6] = qHTS Assay for Identification of Small Molecule Agonists for Hypoxia Response Element Signaling Pathway (AID 914; active = well fitted activation curve with a large enough effect in the signal ratio, with a control signal flat, not every such curve was filed as active; the % refers to the signal ratio); details: ME-180 HRE-bla reporter, beta-lactamase ratio, CoCl2, 17 h; active compounds read high
In short: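 ME-180 cells carrying an HRE-driven beta-lactamase reporter were treated with compounds in a titration series plus an EC50 level of CoCl2 for 17 h at 37 degrees Celsius; CCF4 readout as the 460nm/530nm ratio gave AC50 values.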

[7] = Confirmation and Secondary Assay for Modulators of Hemoglobin Beta Chain Splicing at IVS2 705 locus (AID 930);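 note: HeLa cells stably expressing the EGFP-705 splicing reporter; series mostly up to about 46 µM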
In short: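 HeLa cells stably carrying EGFP interrupted by mutant beta-globin IVS2-705 intron (CMV-driven) were seeded at 500 cells/well, treated next day with compound for 2 days at 37C; corrected splicing restores EGFP, read as total peak GFP intensity per well.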

[8] = Cell Viability - LYMP2-001 (AID 921);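 note: series mostly up to about 92 µM; cells exposed to compound for 24 h at 37 °C; nearly all actives have a fitted effect of over 70% in size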
In short: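 A lymphoblastoid cell line of human origin was treated with library compounds across a concentration series for 24 hours, and viable cell number was estimated from ATP-driven luciferase light output. Hill modeling gave AC50.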

[9] = MultiTox-Fluor Cytotoxicity Assay - LYMP1-001 - Live Cells (AID 947)
[10] = Cell Viability - LYMP1-002 - Assay at 16 hr (AID 948)
In short: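 In this qHTS, lymphoblastoid LYMP1-002 cells (human) receive compounds for 16 hr at 37 C. Viability is taken from CellTiter-Glo ATP luminescence, and AC50 derives from standard Hill fits.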

[11] = MultiTox-Fluor Cytotoxicity Assay - LYMP1-002 - Live Cells (AID 955);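 note: cells exposed to compound for 16 hours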
In short: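 In this qHTS viability format, lymphoblastoid cells (LYMP1-002, human) received compound for 16 hr at 37 C. Fluorogenic GF-AFC cleavage by viable cells was detected at 405/510 nm after 1 h at room temperature.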

[12] = MultiTox-Fluor Cytotoxicity Assay - LYMP1-003 - Dead Cells (AID 961); note: nearly all actives have a fitted effect of over 70% in size
In short: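 LYMP1-003 lymphoblastoid, 2500 cells/well, 5 hr settle then 16 hr cpd at 37 C; MultiTox-Fluor reagent 60 min RT; Ex/Em 485/520 dead-cell signal; norm. DMSO = 0%, 15 uM tetraoctylammonium bromide = 100%; Hill AC50.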

[13] = MultiTox-Fluor Cytotoxicity Assay - LYMP1-003 - Live Cells (AID 962);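 note: cells exposed to compound for 16 hours at 37 °C; cytotoxic hits lower the live-cell protease signal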
In short: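 Human lymphoblastoid line LYMP1-003 in complete culture medium, treated 16 hr with titrated compounds. Viable cells quantified via cell-permeant GF-AFC substrate fluorescence; AC50 derived by Hill fitting.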

[14] = Cell Viability - LYMP1-003 - Assay at 24 hr (AID 963)
In short: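 The lymphoblastoid line was treated with titrated compounds for 24 hours, and viable cell number estimated from luciferase-based ATP luminescence.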

[15] = Cell Viability - LYMP1-003 - Assay at 40 hr (AID 964); note: series mostly up to about 92 µM; nearly all actives have a fitted effect of over 60% in size
In short: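 Acute toxicity is scored as a concentration-dependent loss of intracellular ATP in LYMP1-003 cells (2500/well, complete medium) after 40 hr at 37 C, measured by CellTiter-Glo luminescence; AC50 values derive from standard Hill modelling.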

[16] = qHTS Assay for Identification of Small Molecule Agonists for NFkB Signaling Pathway (AID 928; calls by dose curve); details: NFkB beta-lactamase reporter cells, blue/green ratio
In short: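 Activators were sought with TNF alpha co-added at 10 pM final (its EC50) to beta-lactamase reporter cells. Cells were plated in OPTI MEM with 0.5% FBS and exposed for 5 hrs at 37 C. The FRET substrate ratio was read at 460 and 530 nm.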

[17] = MultiTox-Fluor Cytotoxicity Assay - LYMP1-002 - Dead Cells (AID 960); note: nearly all actives have a fitted effect of over 60% in size
In short: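 Concentration-dependent increases in membrane-leaked protease activity are quantified in LYMP1-002 cells after 16 hr treatment; values are normalized against DMSO and tetraoctylammonium bromide (15 uM) controls and AC50 derived by Hill modeling.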

[18] = qHTS Assay for Identification of Small Molecule Antagonists for Thrombopoietin (TPO) Signaling Pathway (AID 918); details: TPO-dependent cell signaling reporter, antagonist mode; note: potency is the fitted concentration of half-maximal effect; nearly all actives have a fitted effect of over 60% in size
In short: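 Antagonist mode at EC50 TPO (26 pM) in IL-3-free medium; murine Ba/F3 cells with human TPO receptor and GPIIb-promoter luciferase, 24 hrs at 37 C before luminescent detection.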

[19] = molecular target: Pyruvate kinase PKM (Homo sapiens) (UniProt P14618); assay: qHTS Assay for Inhibitors of Human Muscle Pyruvate Kinase (AID 958); details: purified human PKM enzyme activity
In short: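 A coupled luminescent readout tracked ATP made from ADP by purified PKM2. Final conditions included 0.1 nM enzyme, PEP and ADP at 0.5 and 0.1 mM, pH 7.2 imidazole buffer with BSA, and a one-hour room-temperature reaction.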

[20] = molecular target: Pyruvate kinase (Leishmania mexicana) (UniProt Q27686); assay: qHTS Validation Assay for Activators of Leishmania Mexicana Pyruvate Kinase (AID 959)
In short: as §1

Which results are given for `CCN1CCC[C@H]1CNC(=O)c1cc(S(N)(=O)=O)ccc1OC`?
Potency [1]: inactive; Potency [2]: inactive; outcome [3]: inactive

Which Potency [1] does the source give for `C[N+](C)(C)CC(=O)O` here?
The Potency was “inactive”.

And the outcome [4]?
The outcome was “inactive”.

What about the outcome [5] of the same compound?
The outcome was “inactive”.

What about the Potency [2] of the same compound?
The Potency was “inactive”.

And the outcome [3]?
The outcome was “inactive”.

For `c1cc(-c2sc(-c3ccncc3)c(-c3ccncc3)c2-c2ccncc2)ccn1`, which activation [6] is on record?
Its activation is -25.7%.

For `CCN(CC)CCOC(=O)c1ccc(N)cc1`, which Potency [1] is on record?
Its Potency is “inactive”.

And the outcome [7]?
Its outcome is “inactive”.

And the Potency [2]?
The Potency was “inactive”.

And the outcome [3]?
The outcome was “inactive”.

What does the source list for `CCN(CC)C(=O)c1ccc(O)c(OC)c1`?
Potency [1]: inactive; outcome [4]: inactive; outcome [5]: inactive; Potency [2]: inactive; outcome [3]: inactive

Which Potency [1] does the source give for `CC(=O)c1ccc(S(=O)(=O)NC(=O)NC2CCCCC2)cc1` here?
The Potency was “inactive”.

What about the Potency [8] of the same compound?
Its Potency is “inactive”.

What about the outcome [4] of the same compound?
Its outcome is “inactive”.

And the Potency [2]?
Its Potency is “inactive”.

And the outcome [9]?
Its outcome is “inactive”.

And the Potency [10]?
The Potency was “inactive”.

What about the outcome [3] of the same compound?
Its outcome is “inactive”.

And the Potency [11]?
Its Potency is “inactive”.

What about the outcome [12] of the same compound?
Its outcome is “inactive”.

What about the Potency [13] of the same compound?
Its Potency is “inactive”.

What about the Potency [14] of the same compound?
The Potency was “inactive”.

And the Potency [15]?
The Potency was “inactive”.

Which results are given for `CCCNC(=O)NS(=O)(=O)c1ccc(Cl)cc1`?
activation [6]: -1.93% and -16.9% and -21.4%; Potency [1]: inactive; Potency [8]: inactive; Potency [16]: 0.447 µM (active); outcome [7]: inactive; Potency [2]: inactive; outcome [9]: inactive; Potency [10]: inactive; outcome [3]: inactive; Potency [11]: inactive; Potency [17]: inactive; outcome [12]: inactive; Potency [13]: inactive; Potency [14]: inactive; Potency [15]: inactive

With `C[N+](C)(C)CCCCCC[N+](C)(C)C` as the compound, how does the Potency [1] read?
The Potency was “inactive”.

What about the outcome [7] of the same compound?
The outcome was “inactive”.

And the outcome [4]?
Its outcome is “inactive”.

What about the outcome [5] of the same compound?
The outcome was “inactive”.

What about the Potency [2] of the same compound?
The Potency was “inactive”.

And the outcome [3]?
The outcome was “inactive”.

For `CC(C)OC(=O)C(C)(C)Oc1ccc(C(=O)c2ccc(Cl)cc2)cc1`, which Potency [1] is on record?
The Potency was “inactive”.

And the outcome [7]?
Its outcome is “inactive”.

And the outcome [3]?
The outcome was “inactive”.

Which results are given for `COCCCCC(=NOCCN)c1ccc(C(F)(F)F)cc1`?
Potency [1]: inactive; outcome [4]: inactive; outcome [5]: inactive; Potency [2]: inactive; outcome [3]: inactive

Which Potency [1] does the source give for `NC(N)=Nc1nc(CSCC/C(N)=N/S(N)(=O)=O)cs1` here?
The Potency was “inactive”.

And the Potency [2]?
Its Potency is “inactive”.

And the outcome [3]?
The outcome was “inactive”.

Which activation [6] does the source give for `CCCCC1C(=O)N(c2ccccc2)N(c2ccccc2)C1=O` here?
The activation was -18.4% and -5.39%.

What about the Potency [1] of the same compound?
Its Potency is “inactive”.

And the Potency [8]?
The Potency was “inactive”.

And the outcome [7]?
The outcome was “inactive”.

And the Potency [2]?
The Potency was “inactive”.

What about the outcome [9] of the same compound?
The outcome was “inactive”.

What about the Potency [10] of the same compound?
Its Potency is “inactive”.

And the outcome [3]?
Its outcome is “inactive”.

And the Potency [11]?
The Potency was “inactive”.

And the Potency [17]?
The Potency was “inactive”.

What about the outcome [12] of the same compound?
The outcome was “inactive”.

What about the Potency [13] of the same compound?
The Potency was “inactive”.

And the Potency [14]?
The Potency was “inactive”.

And the Potency [15]?
Its Potency is “inactive”.

With `O=C1NCC2(CCN(CCc3ccccc3)CC2)O1` as the compound, how does the Potency [1] read?
Its Potency is “inactive”.

What about the outcome [7] of the same compound?
The outcome was “inactive”.

And the Potency [2]?
Its Potency is “inactive”.

What about the outcome [3] of the same compound?
Its outcome is “inactive”.

Which results are given for `O=C(O)CCc1nc(-c2ccccc2)c(-c2ccccc2)o1`?
Potency [1]: inactive; outcome [7]: inactive; Potency [2]: inactive; outcome [3]: inactive

For `CC(C)NCC(O)COc1cccc2[nH]ccc12` (configuration not stated), which Potency [1] is on record?
The Potency was “inactive”.

And the outcome [7]?
Its outcome is “inactive”.

What about the Potency [2] of the same compound?
The Potency was “inactive”.

And the outcome [3]?
The outcome was “inactive”.

With `Clc1ccc(Cn2c(CN3CCCC3)nc3ccccc32)cc1` as the compound, how does the Potency [1] read?
Its Potency is “inactive”.

And the outcome [5]?
Its outcome is “inactive”.

And the Potency [2]?
Its Potency is “inactive”.

What about the outcome [3] of the same compound?
Its outcome is “inactive”.

What does the source list for `CC(=O)CCCCn1c(=O)c2c(ncn2C)n(C)c1=O`?
Potency [1]: inactive; outcome [7]: inactive; outcome [5]: inactive; Potency [2]: inactive; outcome [3]: inactive

For `CC(C)(C)c1ccc(C(O)CCCN2CCC(C(O)(c3ccccc3)c3ccccc3)CC2)cc1` (configuration not stated), which activation [6] is on record?
The activation was 3.01%.

And the Potency [18]?
The Potency was 2.51 µM (active).

And the Potency [2]?
The Potency was “inactive”.

And the outcome [3]?
The outcome was “inactive”.

Which Potency [1] does the source give for `COc1cccc(-c2cc(=O)c3ccccc3o2)c1N` here?
The Potency was 0.398 µM (active).

What about the outcome [5] of the same compound?
Its outcome is “inactive”.

What about the Potency [2] of the same compound?
Its Potency is 12.6 µM (active).

What about the outcome [3] of the same compound?
Its outcome is “inactive”.

What about the Potency [19] of the same compound?
Its Potency is 15.8 µM (active).

And the outcome [20]?
The outcome was “inactive”.

Which results are given for `NCCS`?
Potency [1]: inactive; outcome [7]: inactive; outcome [4]: inactive; outcome [5]: inactive; Potency [2]: inactive; outcome [3]: inactive

Which results are given for `CCN(CC)CCNC(=O)c1ccc(N)cc1`?
Potency [1]: inactive; outcome [7]: inactive; outcome [5]: inactive; Potency [2]: inactive; outcome [3]: inactive

For `COc1ccccc1N1CCN(CCCNc2cc(=O)n(C)c(=O)n2C)CC1`, which Potency [1] is on record?
The Potency was “inactive”.

What about the outcome [7] of the same compound?
The outcome was “inactive”.

What about the Potency [2] of the same compound?
The Potency was “inactive”.

What about the outcome [3] of the same compound?
The outcome was “inactive”.
